{
  "source": "PubChem BioAssay (EPA / NIEHS)",
  "note": "“And” between values parts separate entries of the source, which are not always exact repeats. Equal values may be shown once. The source holds several records for some structures; these can differ, active in one and inactive in another. The source made the active and inactive calls. How the source made its calls: active means hit-call score of the fitted dose curve at least 0.9, where 1 is the maximum; inactive means score below 0.9.",
  "data": [
    {"test": "BSK_KF3CT_SRB: Viability Assessment in the BioMAP Diversity Plus: KF3CT Assay (AID 2283069);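 further: read 24 h after compound addition; fitted for both signal gain and loss against DMSO baseline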", "details": "primary human keratinocytes with fibroblasts", "in_short": "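Overt cytotoxicity is assessed as total protein by sulforhodamine B staining in parallel human skin co-cultures at 24 h after dosing. DMSO serves as negative control and baseline.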", "values": [
      {"smiles": "O=C(O)C(F)(F)C(F)(F)C(F)(F)C(F)(F)C(F)(F)C(F)(F)C(F)(F)F", "outcome": "inactive"},
      {"smiles": "CNC(=O)/C=C(\\C)OP(=O)(OC)OC", "outcome": "inactive"},
      {"smiles": "CC1(c2ccc(Oc3ccccc3)cc2)OC(=O)N(Nc2ccccc2)C1=O", "note": "(stereo unspecified)", "outcome": "inactive"},
      {"smiles": "O=C(Nc1ccccc1)Nc1cnns1", "outcome": "inactive"},
      {"smiles": "COP(=S)(OC)Oc1ccc([N+](=O)[O-])cc1", "outcome": "inactive"},
      {"smiles": "CNC(=O)Oc1cccc(N=CN(C)C)c1", "outcome": "inactive"},
      {"smiles": "CCCN(CCOc1c(Cl)cc(Cl)cc1Cl)C(=O)n1ccnc1", "outcome": "inactive"},
      {"smiles": "COC(=O)c1ccccc1S(=O)(=O)NC(=O)Nc1nc(C)nc(OC)n1", "outcome": "inactive"},
      {"smiles": "Cc1cc(C)nc(NC(=O)NS(=O)(=O)c2ccccc2C(=O)OC2COC2)n1", "outcome": "inactive"},
      {"smiles": "CCC(C)(C)C(=O)OC1=C(c2ccc(Cl)cc2Cl)C(=O)OC12CCCCC2", "AC50": "31.9 µM (active)"},
      {"smiles": "CNC(=O)Oc1ccccc1OC(C)C", "outcome": "inactive"},
      {"smiles": "Clc1ccccc1-c1nnc(-c2ccccc2Cl)nn1", "outcome": "inactive"},
      {"smiles": "O=C1c2ccccc2C(=O)N1SC(Cl)(Cl)Cl", "outcome": "inactive"},
      {"smiles": "Cc1[nH]c(=O)n(C(C)(C)C)c(=O)c1Cl", "outcome": "inactive"},
      {"smiles": "C[C@H]1[C@H](c2ccc(Cl)cc2)SC(=O)N1C(=O)NC1CCCCC1", "outcome": "inactive"},
      {"smiles": "COC(=O)c1ccccc1S(=O)(=O)NC(=O)N(C)c1nc(C)nc(OC)n1", "outcome": "inactive"},
      {"smiles": "CCc1ccc(C(=O)NN(C(=O)c2cc(C)cc(C)c2)C(C)(C)C)cc1", "outcome": "inactive"},
      {"smiles": "CC[C@H](C)[C@H]1O[C@]2(C=C[C@@H]1C)C[C@@H]1C[C@@H](C/C=C(\\C)[C@@H](O[C@H]3C[C@H](OC)[C@@H](O[C@H]4C[C@H](OC)[C@@H](O)[C@H](C)O4)[C@H](C)O3)[C@@H](C)/C=C/C=C3\\CO[C@@H]4[C@H](O)C(C)=C[C@@H](C(=O)O1)[C@]34O)O2", "note": "(tested in a mixture with another compound)", "AC50": "14.1 µM (active)"},
      {"smiles": "O=S(=O)(O)C(F)(F)C(F)(F)C(F)(F)C(F)(F)C(F)(F)C(F)(F)C(F)(F)C(F)(F)F", "AC50": "39.2 µM (active) and 29.9 µM (active)", "outcome": "inactive"},
      {"smiles": "COP(=S)(OC)Oc1ccc(SC)c(C)c1", "outcome": "inactive"},
      {"smiles": "COC(=O)c1ccccc1CS(=O)(=O)NC(=O)Nc1nc(OC)cc(OC)n1", "outcome": "inactive"},
      {"smiles": "Oc1cc(Cl)ccc1Oc1ccc(Cl)cc1Cl", "AC50": "30.1 µM (active) and 14.4 µM (active) and 28.2 µM (active)"},
      {"smiles": "OCCOc1ccccc1", "outcome": "inactive"},
      {"smiles": "ClC1C(Cl)C(Cl)C(Cl)C(Cl)C1Cl", "note": "(stereo unspecified)", "outcome": "inactive"},
      {"smiles": "CC(C)N(C(=O)COc1nnc(C(F)(F)F)s1)c1ccc(F)cc1", "outcome": "inactive"}
    ]}
  ]
}
